# Measurements: PubChem BioAssay (NCATS)
# Results filed as inconclusive are left out. A call without a number means that no potency is given here. Calls of active or inactive are those of the source. Calls follow the shape of the dose curve; as a rule, active = well fitted curve in the direction sought with a large enough effect; inconclusive = small, poorly fitted or top-dose-only effect, or another doubt; inactive = no such curve, though single readings can be large; an effect the other way counts as inactive or inconclusive.
# Tests used:
# [1] = molecular target: Cytochrome P450 3A4 (Homo sapiens) (UniProt P08684); test: qHTS Assay for Inhibitors and Substrates of Cytochrome P450 3A4 (AID 884); also: series mostly up to about 57 µM; nearly all actives have a fitted effect of over 50% in size
# How it was run: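 Luminescent readout of luciferin produced by CYP3A4 (20 nM) dealkylation of Luciferin-PPXE, 25 uM (its KM). NADPH-driven reaction ran 60 min at RT after 10 min compound preincubation; data scaled to 57 uM ketoconazole as 100% inhibition.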
# [2] = Confirmation and Secondary Assay for Modulators of Hemoglobin Beta Chain Splicing at IVS2 654 locus (AID 910);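 also: per-well total GFP intensity by laser scanning cytometry after 2-day treatment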
# How it was run: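 HeLa cells stably carrying EGFP interrupted by mutant beta-globin IVS2-654 intron (CMV-driven) were treated with compound for 2 days at 37C; corrected splicing was scored as total peak GFP intensity per well (488 nm excitation, 500-520 nm emission).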
# [3] = molecular target: Cytochrome P450 3A4 (Homo sapiens) (UniProt P08684); test: qHTS Assay for Activators of Cytochrome P450 3A4 (AID 885); also: nearly all actives have a fitted effect of over 65% in size
# How it was run: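 CYP3A4 activity: Luciferin-PPXE O-dealkylation, 25uM substrate, 200mM KPO4, RT throughout. Read-out is luciferase luminescence; higher values reflect activation.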
# [4] = molecular target: Cytochrome P450 2D6 (Homo sapiens) (UniProt P10635); test: qHTS Assay for Inhibitors and Substrates of Cytochrome P450 2D6 (AID 891); conditions: recombinant CYP2D6, luciferin-ME EGE luminescence; also: potency is read from the fitted curve at half-maximal effect; nearly all actives have a fitted effect of over 60% in size
# How it was run: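 Luminescent read-out of luciferin formed by 5 nM human CYP2D6 demethylating 30 uM Luciferin-ME EGE (Km level) over 60 min at room temperature after NADPH regeneration addition. Data normalized to full inhibition by 1.43 uM quinidine.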
# Sequence of Cytochrome P450 3A4 (Homo sapiens) (P08684 whole entry, looked up): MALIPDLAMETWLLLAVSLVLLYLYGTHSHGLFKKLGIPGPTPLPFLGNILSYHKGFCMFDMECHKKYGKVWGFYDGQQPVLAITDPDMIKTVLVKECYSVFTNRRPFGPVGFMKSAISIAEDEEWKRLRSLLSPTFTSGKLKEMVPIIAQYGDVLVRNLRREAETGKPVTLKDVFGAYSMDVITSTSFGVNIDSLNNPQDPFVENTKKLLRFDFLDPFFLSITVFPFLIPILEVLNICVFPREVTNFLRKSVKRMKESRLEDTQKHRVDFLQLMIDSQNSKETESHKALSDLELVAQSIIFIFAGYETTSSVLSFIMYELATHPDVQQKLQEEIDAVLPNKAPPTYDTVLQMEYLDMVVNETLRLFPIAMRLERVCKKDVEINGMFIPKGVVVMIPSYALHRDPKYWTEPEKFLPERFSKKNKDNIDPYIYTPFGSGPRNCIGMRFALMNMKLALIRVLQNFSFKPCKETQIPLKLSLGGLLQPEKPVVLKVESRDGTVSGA
# Sequence of Cytochrome P450 2D6 (Homo sapiens) (P10635 whole entry, looked up): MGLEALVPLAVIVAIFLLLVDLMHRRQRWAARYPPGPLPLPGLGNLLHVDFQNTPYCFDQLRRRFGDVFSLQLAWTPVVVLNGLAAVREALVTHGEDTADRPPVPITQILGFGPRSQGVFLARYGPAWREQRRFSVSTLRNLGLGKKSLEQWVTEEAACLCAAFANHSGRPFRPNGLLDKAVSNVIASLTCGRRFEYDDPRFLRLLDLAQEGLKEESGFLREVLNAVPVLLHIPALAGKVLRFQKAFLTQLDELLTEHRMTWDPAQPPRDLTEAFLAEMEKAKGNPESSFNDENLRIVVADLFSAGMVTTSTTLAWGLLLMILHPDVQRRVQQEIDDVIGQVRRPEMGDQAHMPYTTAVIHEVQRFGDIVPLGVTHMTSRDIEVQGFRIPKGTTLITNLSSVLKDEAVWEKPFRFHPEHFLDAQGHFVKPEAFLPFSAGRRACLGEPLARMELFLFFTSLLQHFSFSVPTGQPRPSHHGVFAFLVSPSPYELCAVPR
compound,measurement,setting,value
CCOC(=O)[C@H](CCc1ccccc1)N[C@@H](C)C(=O)N1[C@H](C(=O)O)C[C@H]2CCCC[C@@H]21,Potency,[1],inactive
same,outcome,[2],inactive
CC(C)NCC(O)c1ccc2ccccc2c1 (stereo unspecified),Potency,[1],inactive
same,outcome,[2],inactive
O=C(O)CCC(=O)Nc1ccc(S(=O)(=O)Nc2nccs2)cc1,outcome,[2],inactive
CCN(CC)CCOC(=O)C(Cc1cccc2ccccc12)CC1CCCO1 (stereo unspecified),outcome,[3],inactive
same,outcome,[2],inactive
COc1ccc(CN(CCN(C)C)c2ncccn2)cc1,Potency,[1],inactive
same,outcome,[2],inactive
CCOC(=O)c1ccc(N)cc1,outcome,[3],inactive
same,outcome,[2],inactive
CN1CCC(OC(c2ccccc2)c2ccccc2)CC1,outcome,[2],inactive
COc1ccc(-c2cc(C(F)F)nn2-c2ccc(S(N)(=O)=O)cc2)cc1F,Potency,[1],inactive
same,outcome,[2],inactive
COc1ccc(C(=O)c2ccccc2O)c(O)c1,outcome,[2],inactive
Nc1ccc(C(=O)NCC(=O)O)cc1,Potency,[1],inactive
same,outcome,[2],inactive
Nc1ccc(S(=O)(=O)Nc2cnc3ccccc3n2)cc1,outcome,[3],inactive
same,outcome,[2],inactive
CC[C@H](c1ccc(O)cc1)[C@@H](CC)c1ccc(O)cc1,outcome,[3],inactive
CCc1cc(Cl)c(OC)c(C(=O)NC[C@@H]2CCCN2CC)c1O,Potency,[4],50.1 nM (active)
